“And” between values parts separate entries of the source, which are not always exact repeats. Equal values may be shown once. Records with an inconclusive call do not appear. Where a call stands in place of a potency, no number is given. More than one record can exist for a structure, and the calls need not agree. The source made the active and inactive calls. Calls follow the shape of the dose curve; as a rule, active = well fitted cell-killing curve with a large enough effect in the repeat runs; inconclusive = weak or mixed curves, or effect the other way; inactive = no such curve, though single readings can be large or run the other way.
Assay: qHTS assay to identify small molecule agonists of the vitamin D receptor (VDR) signaling pathway - cell viability counter screen (AID 743224)
Conditions: VDR-bla HEK293T viability, CellTiter-Glo luminescence, 16 h; series mostly up to 62.6 µM; activity change, negative = cytotoxicity: at the top concentration
Method in brief: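 Counter screen run in the same wells as the VDR-bla reporter assay: CellTiter-Glo luminescence, 30 min at room temperature, after 16 h compound treatment at 37C of cells pre-plated for 4 h.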
Also: nearly all actives have a fitted effect of over 50% in size.
Potency is read from the fitted curve at half-maximal effect.

For `c1ccc2c(c1)ccc1cc3c(ccc4ccccc43)cc12`, which Potency is on record?
Its Potency is “inactive”.

With `Nc1cc([N+](=O)[O-])ccc1C(=O)O` as the compound, how does the Potency read?
Its Potency is “inactive”.

For `FC(F)(F)C(Cl)Br` (stereo not drawn), which Potency is on record?
The Potency was “inactive”.

For `CCCN1C=CN(C)C1`, which Potency is on record?
Its Potency is “inactive”.

With `CC1=CC(C)(C)Nc2ccccc21` as the compound, how does the “activity change, negative = cytotoxicity” value read?
Its value is 0.148% (inactive).

Which Potency does the source give for `C1COCCN1` here?
The Potency was “inactive”.

With `O=C(O)c1ccc(O)cc1` as the compound, how does the Potency read?
Its Potency is “inactive”.

For `COC(=O)C(C)Oc1ccc(Oc2ncc(C(F)(F)F)cc2Cl)cc1` (stereo not drawn), which Potency is on record?
Its Potency is “inactive”.

Which Potency does the source give for `CCCCCCCCCCC(CO)CCCCCCCC` (stereo not drawn) here?
Its Potency is “inactive”.

With `OC[C@@H](O)[C@@H](O[C@@H]1O[C@H](CO)[C@H](O)[C@H](O)[C@H]1O)[C@H](O)[C@@H](O)CO` as the compound, how does the Potency read?
The Potency was “inactive”.

For `[O-]/[N+](=N\O)c1ccccc1`, which “activity change, negative = cytotoxicity” value is on record?
The value was -1.23% (inactive).

For `Cc1ccc(C(C)(C)C)c(O)c1`, which “activity change, negative = cytotoxicity” value is on record?
Its value is -3.35% (inactive).

Which Potency does the source give for `CC(C)(C)c1cccc(C(C)(C)C)c1O` here?
Its Potency is “inactive”.

For `COCCOCCOCCO`, which Potency is on record?
The Potency was “inactive”.

For `CC/C=C\C/C=C\C/C=C\CCCCCCCC(=O)O`, which Potency is on record?
Its Potency is “inactive and 49 µM (active)”.

For `C[C@]12CC[C@@H]3c4ccc(O)cc4CC[C@H]3[C@@H]1CC[C@@H]2O`, which Potency is on record?
The Potency was “inactive”.

Which Potency does the source give for `CN(C)C` here?
Its Potency is “inactive”.

For `CN(C)/N=N/c1nc[nH]c1C(N)=O`, which Potency is on record?
The Potency was “inactive”.

With `Cc1ccc(C(C)(C)C)cc1` as the compound, how does the Potency read?
Its Potency is “inactive”.

For `CC/C(=C(/CC)c1ccc(O)cc1)c1ccc(O)cc1`, which Potency is on record?
The Potency was 24.3 µM (active).

For `C[N+](C)(C)CCO`, which Potency is on record?
Its Potency is “inactive”.

Assay: qHTS assay to identify small molecule antagonists of the vitamin D receptor (VDR) signaling pathway - cell viability counter screen (AID 743225)
Conditions: VDR-bla HEK293T viability, CellTiter-Glo luminescence, 16 h; series mostly up to 61 µM; viability change, negative = cytotoxic: at the top concentration
Method in brief: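 Cytotoxicity toward the VDR-bla HEK 293T line was scored by ATP-based CellTiter-Glo luminescence, read in the wells already used for the beta-lactamase readout after 16 h compound treatment under 3 nM 1-alpha,25-dihydroxyvitamin D3 stimulation.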

Which Potency does the source give for `Cc1cccc(Nc2ccccc2C(=O)O)c1C` here?
The Potency was “inactive”.

With `[Na+]` as the compound, how does the Potency read?
The Potency was “inactive”.

Which Potency does the source give for `Nc1cc(Cl)c(N)c(Cl)c1` here?
Its Potency is “inactive”.

Which Potency does the source give for `IC(I)I` here?
Its Potency is “inactive”.

Which Potency does the source give for `c1ccc2c(c1)[nH]c1ccccc12` here?
Its Potency is “inactive”.

With `CC(=O)Oc1c(C)c(C)c2c(c1C)CC[C@@](C)(CCC[C@H](C)CCC[C@H](C)CCCC(C)C)O2` as the compound, how does the “viability change, negative = cytotoxic” value read?
The value was -2.41% (inactive).

For `O=C1OC2(c3ccccc31)c1cc(I)c(O)c(I)c1Oc1c2cc(I)c(O)c1I`, which Potency is on record?
Its Potency is “inactive”.

For `Nc1ccc(N)c(Cl)c1`, which “viability change, negative = cytotoxic” value is on record?
Its value is 10% (inactive).

For `O=C(CCCN1CCC(O)(c2ccc(Cl)cc2)CC1)c1ccc(F)cc1`, which “viability change, negative = cytotoxic” value is on record?
The value was 8.81% (inactive).

Which Potency does the source give for `CCO[Si](CCCNC(N)=O)(OCC)OCC` here?
The Potency was “inactive”.

For `OC[C@H]1O[C@@H]2O[C@H]3[C@H](O)[C@@H](O)[C@@H](O[C@H]4[C@H](O)[C@@H](O)[C@@H](O[C@H]5[C@H](O)[C@@H](O)[C@@H](O[C@H]6[C@H](O)[C@@H](O)[C@@H](O[C@H]7[C@H](O)[C@@H](O)[C@@H](O[C@H]1[C@H](O)[C@H]2O)O[C@@H]7CO)O[C@@H]6CO)O[C@@H]5CO)O[C@@H]4CO)O[C@@H]3CO`, which Potency is on record?
Its Potency is “inactive”.

Which Potency does the source give for `C=CN1CCCC1=O` here?
Its Potency is “inactive”.

For `CN(Cc1cnc2nc(N)nc(N)c2n1)c1ccc(C(=O)N[C@@H](CCC(=O)O)C(=O)O)cc1`, which Potency is on record?
The Potency was 0.213 µM (active).

With `O=C(O)CCCCCCCCCCCC(=O)O` as the compound, how does the Potency read?
The Potency was “inactive”.

Which Potency does the source give for `Cc1ccc(N)c([N+](=O)[O-])c1` here?
The Potency was “inactive”.

With `C[C@]12C=CC(=O)C=C1CC[C@H]1[C@@H]3C[C@@H](O)[C@](O)(C(=O)CO)[C@@]3(C)C[C@H](O)[C@@]12F` as the compound, how does the “viability change, negative = cytotoxic” value read?
The value was -1.11% (inactive).

Which Potency does the source give for `c1ccc2c(c1)ccc1cc3c(ccc4ccccc43)cc12` here?
The Potency was “inactive”.

Which Potency does the source give for `Nc1cc([N+](=O)[O-])ccc1C(=O)O` here?
Its Potency is “inactive”.

For `FC(F)(F)C(Cl)Br` (stereo not drawn), which Potency is on record?
Its Potency is “inactive”.

With `CCCN1C=CN(C)C1` as the compound, how does the Potency read?
Its Potency is “inactive”.

For `CC1=CC(C)(C)Nc2ccccc21`, which Potency is on record?
Its Potency is “inactive”.

For `C1COCCN1`, which Potency is on record?
The Potency was “inactive”.

Which Potency does the source give for `O=C(O)c1ccc(O)cc1` here?
The Potency was “inactive”.

Which Potency does the source give for `COC(=O)C(C)Oc1ccc(Oc2ncc(C(F)(F)F)cc2Cl)cc1` (stereo not drawn) here?
Its Potency is “inactive”.

Which Potency does the source give for `CCCCCCCCCCC(CO)CCCCCCCC` (stereo not drawn) here?
The Potency was “inactive”.

With `OC[C@@H](O)[C@@H](O[C@@H]1O[C@H](CO)[C@H](O)[C@H](O)[C@H]1O)[C@H](O)[C@@H](O)CO` as the compound, how does the Potency read?
The Potency was “inactive”.

With `[O-]/[N+](=N\O)c1ccccc1` as the compound, how does the Potency read?
Its Potency is “inactive”.

For `Cc1ccc(C(C)(C)C)c(O)c1`, which “viability change, negative = cytotoxic” value is on record?
The value was -1.72% (inactive).

For `CC(C)(C)c1cccc(C(C)(C)C)c1O`, which Potency is on record?
Its Potency is “inactive”.

Which Potency does the source give for `COCCOCCOCCO` here?
The Potency was “inactive”.

Which “viability change, negative = cytotoxic” value does the source give for `CC/C=C\C/C=C\C/C=C\CCCCCCCC(=O)O` here?
The value was -9.23% (inactive).

With `C[C@]12CC[C@@H]3c4ccc(O)cc4CC[C@H]3[C@@H]1CC[C@@H]2O` as the compound, how does the Potency read?
Its Potency is “inactive”.

With `CN(C)C` as the compound, how does the “viability change, negative = cytotoxic” value read?
The value was -4.53% [at 78.8 µM] (inactive).

Which Potency does the source give for `CN(C)/N=N/c1nc[nH]c1C(N)=O` here?
The Potency was “inactive”.

Which Potency does the source give for `Cc1ccc(C(C)(C)C)cc1` here?
Its Potency is “inactive”.

With `CC/C(=C(/CC)c1ccc(O)cc1)c1ccc(O)cc1` as the compound, how does the Potency read?
The Potency was “inactive”.

With `C[N+](C)(C)CCO` as the compound, how does the “viability change, negative = cytotoxic” value read?
The value was -0.288% [at 78.8 µM] (inactive).
